Here are results for eight compounds from PubChem BioAssay (NCI).

SMILES strings stand for the structures. This is part of a sample that, as a whole, favours compounds with a hit. Of some 83,000 tested, about 20% had one in any assay.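 Testing used 96-well plates and a 48-hour single-concentration exposure. Example: -40 means 40% of the starting cells died.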 A number with no mark means an inactive call. Calls of active or inactive are those of the source. Rule for the calls: active = growth percent below 10; inactive = the rest.

Among the test systems are SK-MEL-2 melanoma; EKVX NSCLC; SN12C renal; UO-31 renal; ACHN renal; CAKI-1 renal; A498 renal; CCRF-CEM leukemia; MOLT-4 leukemia; SR leukemia; RPMI-8226 leukemia; OVCAR-8 ovarian; OVCAR-5 ovarian; OVCAR-4 ovarian; SK-OV-3 ovarian; IGROV1 ovarian; OVCAR-3 ovarian; HS 578T breast; NCI/ADR-RES ovarian.
Holding throughout (experiment): NCI-60 one-dose screen, 48 h (100 = growth as untreated, 0 = no growth, -100 = all killed)
Common to all, as to conditions: 10 µM

For `CC1=NN(C(=O)c2nn(-c3ccc(Cl)cc3)cc2O)C(=O)C1`, the growth is 60.3% in the experiment with SK-MEL-2 melanoma; 65.2% in the experiment on EKVX NSCLC; 49.5% in the experiment with SN12C renal; 34.2% in the experiment with UO-31 renal; 42% in the experiment with ACHN renal; 114% in the experiment on CAKI-1 renal. Further, the growth with A498 renal is 90.1%; with CCRF-CEM leukemia it was 13.5%; in the experiment with MOLT-4 leukemia, 24.8%; in the experiment on SR leukemia it was -39.3% (active); with RPMI-8226 leukemia, 13.7%; in the experiment on OVCAR-8 ovarian, 29.4%. Moreover, the growth in the experiment with OVCAR-5 ovarian is 63.5%; in the experiment with OVCAR-4 ovarian it was 29.9%; in the experiment with SK-OV-3 ovarian, 34%; in the experiment with IGROV1 ovarian, 34.8%; in the experiment with OVCAR-3 ovarian it was -6.37% (active); in the experiment on HS 578T breast, 31.8%. Besides, the growth in the experiment with NCI/ADR-RES ovarian is 31.6%.

Consider `COc1ccc(/C=C2\CCCC3=C2NC(N)=NC3c2ccc(OC)c(OC)c2)cc1OC` (stereo not given), for which the growth in the experiment with SK-MEL-2 melanoma was 56.8%; in the experiment with EKVX NSCLC, 82.7%; in the experiment with SN12C renal, 57.4%; with UO-31 renal it was 63%; in the experiment on ACHN renal, 27.3%; in the experiment with CAKI-1 renal, 55.9%. Also, the growth in the experiment with A498 renal was 91.3%; with CCRF-CEM leukemia, 15.3%; in the experiment on MOLT-4 leukemia it was 53.1%; in the experiment with SR leukemia, 28.1%; in the experiment on RPMI-8226 leukemia, 15.2%; with OVCAR-8 ovarian it was 10.6%. Moreover, the growth with OVCAR-5 ovarian was 74.4%; in the experiment with OVCAR-4 ovarian it was 53.4%; in the experiment with SK-OV-3 ovarian, 44.1%; in the experiment on IGROV1 ovarian it was 57.1%; in the experiment on OVCAR-3 ovarian, 10.8%; in the experiment on NCI/ADR-RES ovarian it was 25.1%.

In the case of `COc1ccccc1/C=N\N/C(N)=N\N=C\c1ccccc1OC`, the growth with SK-MEL-2 melanoma was 21.4%; in the experiment on EKVX NSCLC, 26.1%; in the experiment with SN12C renal, 18.4%; in the experiment with UO-31 renal, 14.1%; in the experiment with ACHN renal it was 20.5%; in the experiment on CAKI-1 renal it was -7% (active). In addition, the growth in the experiment on A498 renal is -66.5% (active); in the experiment on CCRF-CEM leukemia, -19.6% (active); in the experiment on MOLT-4 leukemia it was 4.77% (active); with SR leukemia it was -23.1% (active); in the experiment with RPMI-8226 leukemia it was 1.89% (active); in the experiment with OVCAR-8 ovarian, 27.2%. For the same compound, the growth in the experiment on OVCAR-5 ovarian is 32.3%; in the experiment on OVCAR-4 ovarian, 42.4%; in the experiment on SK-OV-3 ovarian, 26.3%; in the experiment on IGROV1 ovarian it was 12%; in the experiment on OVCAR-3 ovarian, -13.2% (active); in the experiment with HS 578T breast, -14.7% (active). For the same compound, the growth in the experiment on NCI/ADR-RES ovarian is 22.6%.

For the compound `CC(C)N(CCOc1cccc(-c2nc3sccn3c2-c2ccnc(S(C)(=O)=O)n2)c1)C(C)C`, the growth in the experiment on SK-MEL-2 melanoma is 109%; in the experiment on EKVX NSCLC it was 101%; in the experiment on SN12C renal, 83.9%; in the experiment with UO-31 renal, 89.8%; in the experiment on ACHN renal, 93.7%; with CAKI-1 renal, 93.3%. The growth in the experiment with A498 renal was 53.2%; in the experiment with CCRF-CEM leukemia it was 81%; in the experiment with MOLT-4 leukemia it was 84.3%; in the experiment on SR leukemia it was 64.3%; in the experiment with RPMI-8226 leukemia, 37.7%; in the experiment with OVCAR-8 ovarian it was 79.2%. The growth was 115% in the experiment on OVCAR-5 ovarian; 64.5% with OVCAR-4 ovarian; 85.7% with SK-OV-3 ovarian; 94.7% in the experiment with IGROV1 ovarian; 90.6% in the experiment with OVCAR-3 ovarian; 95.8% in the experiment on HS 578T breast. The growth in the experiment with NCI/ADR-RES ovarian is 89.5%.

For `COc1ccc(-c2onc(N)c2-c2cc(OC)c3c(c2)OCO3)cc1`, the growth in the experiment with SK-MEL-2 melanoma is 13.6%; in the experiment on EKVX NSCLC, 62%; with SN12C renal, 25.9%; in the experiment with UO-31 renal, 55.2%; in the experiment with ACHN renal, 43.8%; with CAKI-1 renal it was 34%. Further, the growth is 12% with A498 renal; 14.5% in the experiment with CCRF-CEM leukemia; 13.7% with MOLT-4 leukemia; 9.86% (active) in the experiment with SR leukemia; 26.7% in the experiment on RPMI-8226 leukemia; 39.3% in the experiment with OVCAR-8 ovarian. Also, the growth in the experiment with OVCAR-5 ovarian was 51.3%; in the experiment with OVCAR-4 ovarian, 61.9%; in the experiment with SK-OV-3 ovarian, 38.7%; with IGROV1 ovarian, 41.5%; in the experiment on OVCAR-3 ovarian, -1.21% (active); in the experiment with HS 578T breast it was 33.8%. For the same compound, in the experiment with NCI/ADR-RES ovarian, the growth is -10.2% (active).

As to `COc1ccc(C2CC(c3cc(OC)c(OC)c(OC)c3)=NN2)cc1` (stereo not given), the growth in the experiment on SK-MEL-2 melanoma was 87.6%; in the experiment on EKVX NSCLC, 91.2%; in the experiment with SN12C renal, 94.5%; in the experiment on UO-31 renal, 62.7%; with ACHN renal, 99%; with CAKI-1 renal, 69%. For the same compound, the growth is 87.4% in the experiment with A498 renal; 57.3% in the experiment with CCRF-CEM leukemia; 73.4% in the experiment with MOLT-4 leukemia; -35.1% (active) in the experiment on SR leukemia; -8.7% (active) in the experiment on RPMI-8226 leukemia; 100% in the experiment with OVCAR-8 ovarian. Moreover, the growth was 97.9% with OVCAR-5 ovarian; 84.9% in the experiment with OVCAR-4 ovarian; 81.5% with SK-OV-3 ovarian; 62.6% with IGROV1 ovarian; 35.1% in the experiment on OVCAR-3 ovarian; 68.3% with NCI/ADR-RES ovarian.

In the case of `Cc1cc(Cl)ccc1Nc1nc(C(F)(F)F)ccc1C(=O)N/N=C/c1c(Cl)cccc1Cl`, the growth is -17.4% (active) in the experiment with SK-MEL-2 melanoma; 0.628% (active) in the experiment on EKVX NSCLC; 6.51% (active) with SN12C renal; 4.21% (active) in the experiment on UO-31 renal; -8.52% (active) with ACHN renal; -22.7% (active) in the experiment on CAKI-1 renal. The growth in the experiment on A498 renal was -60.8% (active); in the experiment on CCRF-CEM leukemia, -18% (active); in the experiment with MOLT-4 leukemia it was -16.8% (active); in the experiment with SR leukemia, -26.6% (active); in the experiment on RPMI-8226 leukemia, -15.1% (active); in the experiment on OVCAR-8 ovarian, 9.98% (active). Further, the growth in the experiment with OVCAR-5 ovarian is 24.8%; with OVCAR-4 ovarian, 7.14% (active); in the experiment with SK-OV-3 ovarian, -12.9% (active); in the experiment on IGROV1 ovarian, 4.15% (active); in the experiment on OVCAR-3 ovarian, -2.74% (active); with HS 578T breast, -22.1% (active). Moreover, the growth in the experiment on NCI/ADR-RES ovarian is 11.9%.

Take `COc1ccc(/C=C2\CCCC3=C2NC(N)=NC3c2ccc(OC)cc2)cc1` (stereo not given): the growth in the experiment on SK-MEL-2 melanoma was 98.2%; with EKVX NSCLC, 92.1%; with SN12C renal it was 86.7%; in the experiment with UO-31 renal, 72.8%; with ACHN renal, 98.3%; with CAKI-1 renal it was 90.1%. The growth is 84.5% with A498 renal; 87.6% in the experiment on CCRF-CEM leukemia; 84.2% in the experiment with MOLT-4 leukemia; 81.9% in the experiment with SR leukemia; 57.7% in the experiment with RPMI-8226 leukemia; 95.8% with OVCAR-8 ovarian. For the same compound, the growth with OVCAR-5 ovarian is 103%; in the experiment on OVCAR-4 ovarian it was 72.8%; in the experiment on SK-OV-3 ovarian it was 78.3%; in the experiment on IGROV1 ovarian, 99.7%; with OVCAR-3 ovarian, 102%; with HS 578T breast it was 112%. Also, in the experiment on NCI/ADR-RES ovarian, the growth is 90.8%.
